Drawing on PubChem BioAssay (NCI), this text covers growth for 13 molecules.

This is part of a sample that, as a whole, favours compounds with a hit. Of some 83,000 tested, about 20% had one in any assay.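 96-well plates, one dose, 48 hours. Percent growth reported; active if below 10.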 Unmarked numbers belong to inactive results. The source made the active and inactive calls.

Holding throughout (experiment): NCI-60 one-dose screen, 48 h (100 = growth as untreated, 0 = no growth, -100 = all killed)
Details in all cases: 10 µM unless noted

Experiment [1] deals with NCI-H23 lung.
Experiment [2] has as its system NCI-H226 lung.
In experiment [3] the test system is NCI-H322M lung.
Experiment [4] relates to HOP-62 NSCLC.
Experiment [5] concerns NCI-H460 lung.
Experiment [6] has as its system HOP-92 NSCLC.
The subject of experiment [7] is NCI-H522 lung.
The test system of experiment [8] is A549/ATCC NSCLC.
In experiment [9] the test system is 786-0 renal.
In experiment [10] the test system is COLO 205 colon.

For `CC(=O)N1N=C(c2ccc(-n3ccc(C(F)(F)F)n3)c(F)c2)CC1c1ccc[nH]1` (stereo not given), the growth in experiment [1] was 100%; in experiment [2] it was 106%; in experiment [3], 110%; in [4] it was 112%; in experiment [5] it was 103%; in experiment [6], 130%. Further, the growth was 77.2% in experiment [7], 104% in experiment [8], 102% in experiment [9] and 122% in [10].

For `COc1cc(-c2cc(-c3ccc(N(C)C)cc3)nc(N3CCOCC3)c2C#N)cc(OC)c1OC`, the growth in experiment [1] is 60%; in experiment [2], 19.9%; in experiment [3], 35.8%; in [4], -36.8% (active); in experiment [5], 15.2%; in experiment [6], 4.13% (active). The growth in experiment [7] is 0.156% (active); in experiment [8] it was 26.9%; in experiment [9] it was -38.5% (active); in [10], 19.9%.

Regarding `Cc1cccc(-c2cn3ccnc3c(-c3ccc4ncn(Cc5ccccc5)c4c3)n2)c1`, the growth is 90.9% in experiment [1]; 98.8% in experiment [2]; 101% in experiment [3]; 90.3% in [4]; 89.9% in experiment [5]; 71.3% in experiment [6]. Also, the growth in experiment [7] was 71.6%; in experiment [8], 85.1%; in experiment [9] it was 78.6%; in experiment [10], 88.6%.

For the molecule `COC(=O)C1=C(C(=O)ON)C2C=CC1(C(Cc1ccccc1)Nc1ccccc1)O2` (stereo not given), the growth was 89.4% in experiment [1]; 107% in [2]; 93.3% in [3]; 105% in experiment [4]; 103% in experiment [5]; 46.5% in [6]. In addition, the growth in experiment [7] is -77.4% (active); in experiment [8], 96.1%; in experiment [9], 93%; in experiment [10] it was -72% (active).

Take `COc1cc2c(=O)n(CCN)c3c4cc5c(cc4ccc3c2cc1OC)OCO5`: the growth in [1] is 14.2%; in experiment [2], -66% (active); in experiment [3] it was -72.1% (active); in experiment [4], -51.2% (active); in experiment [5], -76.5% (active); in [6], 49.6%. Further, the growth in experiment [7] was -7.78% (active); in experiment [8], -76.5% (active); in experiment [9], -79.3% (active); in experiment [10], -0.566% (active).

On to `COc1ccc2[nH]c(O)c(/C=c3/cc4c(c(-c5ccc(F)cc5)n3)=Nc3ccccc3-4)c2c1`, for which the growth in experiment [1] is 67.9%; in experiment [2] it was 76.3%; in experiment [3], 94%; in [4], 95.5%; in [5], 41.5%; in experiment [6] it was 66.7%. Further, the growth in experiment [7] was 68.5%; in [8], 75.8%; in experiment [9] it was 97.6%; in [10], 96.6%.

As to `Nc1c(C(=O)Nc2ccnc3ccccc23)sc2nc3c(cc12)CN(Cc1ccccc1)CC3`, the growth is 70.3% in [1]; 53.1% in experiment [2]; 90.3% in experiment [3]; 111% in experiment [4]; 87.4% in [5]; 66.7% in experiment [6]. The growth is 70.1% in experiment [7], 85.1% in experiment [8], 66.3% in [9] and 97.3% in [10].

For the molecule `CCCCCCCCOc1ccc(/C=N/Nc2cc(C)nc3ccc(Br)cc23)cc1`, the growth in experiment [1] is 81.9%; in [2], 97.4%; in experiment [3] it was 95.6%; in experiment [4], 87.5%; in experiment [5] it was 16.1%; in experiment [6], 105%. Further, the growth is 71.6% in experiment [7], 27.9% in experiment [8], 28.9% in experiment [9] and 83.9% in experiment [10].

As to `O=C(Nc1ccccc1C(=O)N/N=C(\c1ccccc1)c1ccccn1)c1ccc(F)cc1`, the growth in experiment [1] was 28.2%; in experiment [2], 27.4%; in experiment [3], 25.9%; in [4], 12.6%; in experiment [5], 6.06% (active); in experiment [6], 69.1%. In addition, the growth is 22.7% in experiment [7], 15.6% in experiment [8], -8.12% (active) in [9] and 10.6% in experiment [10].

In the case of `CC1=C(C(=O)/C=C/c2ccc(N(C)C)cc2)C(c2ccccc2)NC(=S)N1` (stereo not given), the growth was 93.3% in experiment [1]; 93.8% in experiment [2]; 103% in experiment [3]; 106% in [4]; 108% in [5]; 96.6% in [6]. Further, the growth was 91% in experiment [7], 106% in experiment [8], 101% in experiment [9] and 119% in experiment [10].

In the case of `COC(=O)c1ccc2c(c1)[n+](=O)c(C(C)=O)c(C(F)(F)F)n2[O-]`, the growth in experiment [1] is -62.2% (active); in experiment [2] it was -17.1% (active); in [3], 66.2%; in [4] it was -9.08% (active); in experiment [5], -88.8% (active); in experiment [6] it was -57% (active). In addition, the growth is -80.7% (active) in experiment [7], 28.6% in experiment [8], -40.5% (active) in experiment [9] and -100% (active) in experiment [10].

With `Cc1cc2c(c(C)c1Cl)C(=O)/C(=C/c1ccc(O)c(O)c1)O2`, the growth was 94.6% in experiment [1]; 92.9% in experiment [2]; 104% in experiment [3]; 90.5% in experiment [4]; 99.9% in [5]; 90.2% in [6]. Also, the growth was 87.3% in experiment [7], 97.8% in experiment [8], 107% in experiment [9] and 114% in [10].

Turning to `CCc1ccc(CNc2ccc(N3CCOCC3)c(C(=O)O)c2)cc1`, the growth is 95.2% in experiment [1]; 109% in experiment [2]; 102% in [3]; 90.2% in [4]; 130% in [5]; 105% in experiment [6]. Besides, the growth in experiment [7] is 83.3%; in experiment [8], 99%; in experiment [9], 98.9%; in experiment [10] it was 101%.
